According to PubChem BioAssay (NCATS):
Several values for one entry are separate records, joined by “and”; a condition that tells them apart may be missing. Identical values can stand only once. Results filed as inconclusive are left out. Values without a mark were called inactive. Activity calls are given as the source filed them. The call rests on the fitted dose curve; in most records, active means well fitted inhibition curve with a large enough effect; inconclusive means small, poorly fitted or top-dose-only effect; inactive means no such curve, though single readings can be large or run the other way.

experiment: Confirmatory qHTS for small molecule stabilizers of the endoplasmic reticulum resident proteome: Secreted ER Calcium Modulated Protein (SERCaMP) assay (AID 1508628); details: SERCaMP secreted luciferase ER calcium/proteostasis reporter; series mostly up to 76.3 µM; activity change, negative = decrease: at the top concentration; further: nearly all actives have a fitted effect of over 40% in size; further: potency means the concentration at half of the fitted maximal effect
How it was run: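 Reporter secretion upon ER calcium depletion (100 nM thapsigargin, 4 h, 37C) is measured as medium luminescence with coelenterazine, after 16 h compound pretreatment of SH-SY5Y-GLuc-SERCaMP cells; primary at three concentrations up to 38.3 uM, follow-up at 11 (up to 76.6 uM).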
On the % scale 0 is the no-effect control and ±100 the full control effect.

Row | SMILES | Potency | activity change, negative = decrease
1 | CC(C)(c1ccc(O)cc1)c1ccc(O)cc1 | 89.1 µM (active) and 44.7 µM (active) and 50.1 µM (active) | 
2 | COc1cccc2c1[C@@H]1CN(CCCCn3c(=O)[nH]c4c(sc5ncc(-c6ccccc6)nc54)c3=O)C[C@@H]1CO2 |  | -12.2%
3 | CC(C(O)c1ccccc1)N(C)CCOC(c1ccccc1)c1ccccc1 (stereo not given) | 31.6 µM (active) | 

experiment: Primary qHTS for small molecule stabilizers of the endoplasmic reticulum resident proteome: Secreted ER Calcium Modulated Protein (SERCaMP) assay (AID 1508630); details: SH-SY5Y GLuc-SERCaMP (Gaussia luciferase released on ER calcium loss) secretion, thapsigargin, luminescence; series mostly up to 38.4 µM; activity change, negative = inhibition: at the top concentration
How it was run: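 The SH-SY5Y reporter protocol was run at 3 concentrations up to 38.3 uM (primary) or 11 concentrations (follow-up): 16 h compound, 100 nM thapsigargin for 4 h, then extracellular luciferase luminescence.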

Row | SMILES | activity change, negative = inhibition | Potency
4 | O=C(OCC(O)CO)c1ccccc1Nc1ccnc2c(C(F)(F)F)cccc12 (stereo not given) | -16.1% | 
5 | O=C(Nc1ccc(Cl)cc1)Nc1ccc(Cl)c(C(F)(F)F)c1 | 53.2% | 
6 | O=C(CCCCCCCCC#CI)Oc1ccccc1 | 1.51% | 
7 | CC(=O)[C@@]1(O)CC[C@H]2[C@@H]3C[C@H](C)C4=CC(=O)CC[C@]4(C)[C@H]3CC[C@@]21C | 14.7% | 
8 | CC1CN(c2cc3c(cc2F)c(=O)c(C(=O)O)cn3-c2ccc(F)cc2F)CCN1 (stereo not given) | -17% [at 3.88 µM] | 
9 | O=C1NCCN1CCN1CCC(c2cn(-c3ccc(F)cc3)c3ccc(Cl)cc23)CC1 | 10.1% | 
10 | CCCC(=O)O[C@]1(C(=O)COC(=O)CC)CC[C@H]2[C@@H]3CCC4=CC(=O)CC[C@]4(C)[C@H]3[C@@H](O)C[C@@]21C | 32.6% [at 21.6 µM] | 
11 | CC(=O)[C@H]1CC[C@H]2[C@@H]3C=CC4=CC(=O)CC[C@@]4(C)[C@@H]3CC[C@]12C | 11.2% | 
12 | O=c1[nH]sc2cc(Cl)ccc12 | 122% | 
13 | Nc1ncnc2n[nH]c(Nc3ccc(F)cc3)c12 | -24.2% | 
14 | Cc1onc(-c2c(Cl)cccc2Cl)c1C(=O)Cl | -28.3% | 
15 | CCCCCCCCCCCCCCCC[n+]1ccccc1 |  | inactive
